Assay [1] is described as follows: E. coli DRC41 culture turbidity changes, primary screen, E. coli filamentation inducer project, strain DRC41, OD650, 48 h (AID 1152).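 Also: E. coli MC1000 strain DRC41 lacking acrAB efflux pump and sulA.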 The conditions noted are these: E. coli DRC41 (acrAB sulA), higher = more signal, called active from +8 up or from −8 down.
A short description of assay [2]: small-molecule binders of probe aLefty1, primary screen, biochemical, small-molecule microarray, 635/667 nm fluorescence (AID 1153).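 Also: score merges spot fluorescence with signal-to-noise ratio from the scanned slide images.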 The conditions noted are these: higher = more signal.
A short description of assay [3]: PSAC antagonists in infected red cells, primary screen, cell-based, P. falciparum Indochina, OD700, 1 h (AID 1154). The conditions noted are these: P. falciparum Indochina infected RBC osmotic lysis, higher = more signal, called active from +8 up or from −8 down.
A short description of assay [4]: PSAC antagonists in infected red cells, primary screen, cell-based, P. falciparum Indochina, OD700, 2 h (AID 1155).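 Also: lysis reports solute entry through the parasite surface anion channel PSAC; channel blockers reduce lysis of infected cells.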 The conditions noted are these: P. falciparum Indochina infected erythrocytes, osmotic lysis OD700; higher = more signal, called active from +8 up or from −8 down.
The nature of assay [5]: osmotic lysis modulators in infected erythrocytes, primary screen, PSAC antagonist project, cell-based, P. falciparum Indochina, OD700, 3 h (AID 1156). The conditions noted are these: higher = more signal, called active from +8 up or from −8 down.
A short description of assay [6]: PSAC antagonists in infected red cells, primary screen, cell-based, P. falciparum Indochina, OD700, 18 h (AID 1157). The conditions noted are these: P. falciparum Indochina infected erythrocytes, osmotic lysis OD700, 18 h; higher = more signal, called active from +8 up or from −8 down.
Assay [7] is described as follows: modulators of S6 phosphorylation in cells, primary screen, cell-based, A549, cytoblot, luminescence, serum-stimulated (AID 1158).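 Also: serum-stimulated A549 lung adenocarcinoma cells; signal is phosphorylated S6 detected by cytoblot immunostaining with HRP secondary.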 The conditions noted are these: A549 phospho-S6 cytoblot, 5 h, higher = more signal.
Assay [8] has as its target NADPH oxidase 2 (Homo sapiens) (UniProt P04839). The experiment in a line: NOX2-dependent H2O2 signal modulators, primary screen, NOX inhibitor project, cell-based, HEK293-NOX2, PMA-stimulated, Amplex Red fluorescence (AID 1159). Also: test concentration not given here. The conditions noted are these: 45 min, higher = more signal, called active from +8 up or from −8 down.
Assay [9] deals with NADPH oxidase 4 (Homo sapiens) (UniProt Q9NPH5). The experiment in a line: NOX4-dependent H2O2 signal modulators, primary screen, NOX inhibitor project, cell-based, HEK293-NOX4, tetracycline-induced, Amplex Red fluorescence (AID 1160). The conditions noted are these: 45 min, higher = more signal, called active from +8 up or from −8 down.
For assay [10], the target named is NADPH oxidase 5 (Homo sapiens) (UniProt Q96PH1). The experiment in a line: NOX5-dependent H2O2 signal modulators, primary screen, NOX inhibitor project, cell-based, HEK293-NOX5, Amplex Red fluorescence (AID 1161). The conditions noted are these: HEK293-NOX5, ionomycin, 45 min, higher = more signal.
Assay [11] in a line: A549 cell viability effects, profiling panel, calcein-AM fluorescence, 48 h, basal (AID 1162). Also: test concentration not given here. The conditions noted are these: higher = more signal.
Assay [12] is described as follows: adipocyte viability effects, profiling panel, cell-based, 3T3-L1 adipocytes, calcein-AM fluorescence, 48 h, basal (AID 1163). Also: test concentration not given here. The conditions noted are these: 3T3-L1 adipocytes viability, higher = more signal.
Assay [13] in a line: HepG2 cell viability effects, profiling panel, calcein-AM fluorescence, 48 h, basal (AID 1164). Also: test concentration not given here. The conditions noted are these: higher = more signal.
Assay [14] is described as follows: MM1S cell viability effects, profiling panel, calcein-AM fluorescence, 48 h, basal (AID 1165).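 Also: viability of MM1S multiple myeloma cells under basal unstimulated conditions; test concentration not given here.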 The conditions noted are these: higher = more signal.
A short description of assay [15]: basal RPMI8226 viability, no added stimulus, profiling panel, cell-based, calcein-AM fluorescence, 48 h, PK04 Diversity Set (AID 1166).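 Also: cells grown under basal conditions without added stimulus; test concentration not given here.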 The conditions noted are these: RPMI8226 myeloma viability, higher = more signal.
Assay [16] in a line: basal HepG2 mitochondrial membrane potential changes, profiling panel, cell-based, JC-1 fluorescence, 24 h, 100 nL compound (AID 1167). Also: test concentration not given here. The conditions noted are these: higher = more signal.
The nature of assay [17]: basal 3T3-L1 adipocyte mitochondrial potential changes, profiling panel, cell-based, JC-1 fluorescence, 3T3-L1 adipocytes, 24 h, 100 nL compound (AID 1168). Also: test concentration not given here. The conditions noted are these: JC-1 mitochondrial fluorescence, higher = more signal, called active from +8 up or from −8 down.
Assay [18] is described as follows: basal RPMI8226 mitochondrial membrane potential changes, profiling panel, cell-based, JC-1 fluorescence, 24 h, 100 nL compound (AID 1169). Also: test concentration not given here. The conditions noted are these: RPMI8226 myeloma, JC-1 mitochondrial potential fluorescence, higher = more signal.
Assay [19] can be described thus: basal MM1S mitochondrial membrane potential changes, profiling panel, cell-based, JC-1 fluorescence, 24 h, 100 nL compound (AID 1170). Also: test concentration not given here. The conditions noted are these: higher = more signal.
The nature of assay [20]: A549 lung cancer cell viability effects, profiling panel, resazurin fluorescence, 24 h, PK04 Diversity Set (AID 1171). Also: test concentration not given here. The conditions noted are these: higher = more signal, called active from +8 up or from −8 down.

SMILES strings stand for the structures. The source made the active and inactive calls.

NADPH oxidase 2 (Homo sapiens), sequence (P04839 whole entry, looked up): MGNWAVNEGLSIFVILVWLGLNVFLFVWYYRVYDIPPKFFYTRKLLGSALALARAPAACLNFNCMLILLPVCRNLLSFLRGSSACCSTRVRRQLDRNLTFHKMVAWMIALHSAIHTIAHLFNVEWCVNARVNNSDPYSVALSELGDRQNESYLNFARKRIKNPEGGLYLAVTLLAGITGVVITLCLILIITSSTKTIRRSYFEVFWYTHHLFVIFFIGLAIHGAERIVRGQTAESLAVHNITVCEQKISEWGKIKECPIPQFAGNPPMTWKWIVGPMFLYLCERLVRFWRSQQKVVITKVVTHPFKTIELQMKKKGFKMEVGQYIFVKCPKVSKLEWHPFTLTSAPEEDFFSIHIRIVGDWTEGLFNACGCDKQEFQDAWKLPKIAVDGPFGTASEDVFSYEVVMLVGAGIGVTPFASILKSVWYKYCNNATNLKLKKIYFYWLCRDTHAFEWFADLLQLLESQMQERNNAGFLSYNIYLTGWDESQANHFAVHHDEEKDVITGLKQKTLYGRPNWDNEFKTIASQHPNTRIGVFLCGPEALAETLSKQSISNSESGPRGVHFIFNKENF
NADPH oxidase 5 (Homo sapiens), sequence (Q96PH1 whole entry, looked up): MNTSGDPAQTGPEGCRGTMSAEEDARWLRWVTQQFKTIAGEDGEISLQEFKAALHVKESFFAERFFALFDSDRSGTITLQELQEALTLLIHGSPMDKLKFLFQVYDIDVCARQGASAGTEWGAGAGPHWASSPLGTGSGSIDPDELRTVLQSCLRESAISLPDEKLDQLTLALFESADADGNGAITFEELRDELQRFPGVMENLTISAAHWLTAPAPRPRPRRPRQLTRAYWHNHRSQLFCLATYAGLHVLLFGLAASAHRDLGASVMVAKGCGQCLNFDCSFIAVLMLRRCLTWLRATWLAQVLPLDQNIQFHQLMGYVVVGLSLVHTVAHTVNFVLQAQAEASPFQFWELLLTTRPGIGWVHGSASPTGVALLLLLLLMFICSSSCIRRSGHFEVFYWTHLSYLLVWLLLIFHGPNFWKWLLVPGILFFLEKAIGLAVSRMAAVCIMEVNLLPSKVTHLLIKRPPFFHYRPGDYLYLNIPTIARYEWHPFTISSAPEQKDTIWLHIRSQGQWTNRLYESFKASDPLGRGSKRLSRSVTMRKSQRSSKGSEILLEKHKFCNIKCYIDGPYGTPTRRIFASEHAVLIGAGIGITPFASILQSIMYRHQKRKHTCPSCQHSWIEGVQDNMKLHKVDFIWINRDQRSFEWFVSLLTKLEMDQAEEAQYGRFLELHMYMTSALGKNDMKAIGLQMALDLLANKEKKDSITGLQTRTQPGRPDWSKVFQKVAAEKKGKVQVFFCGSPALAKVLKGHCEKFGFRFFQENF
NADPH oxidase 4 (Homo sapiens), sequence (Q9NPH5 whole entry, looked up): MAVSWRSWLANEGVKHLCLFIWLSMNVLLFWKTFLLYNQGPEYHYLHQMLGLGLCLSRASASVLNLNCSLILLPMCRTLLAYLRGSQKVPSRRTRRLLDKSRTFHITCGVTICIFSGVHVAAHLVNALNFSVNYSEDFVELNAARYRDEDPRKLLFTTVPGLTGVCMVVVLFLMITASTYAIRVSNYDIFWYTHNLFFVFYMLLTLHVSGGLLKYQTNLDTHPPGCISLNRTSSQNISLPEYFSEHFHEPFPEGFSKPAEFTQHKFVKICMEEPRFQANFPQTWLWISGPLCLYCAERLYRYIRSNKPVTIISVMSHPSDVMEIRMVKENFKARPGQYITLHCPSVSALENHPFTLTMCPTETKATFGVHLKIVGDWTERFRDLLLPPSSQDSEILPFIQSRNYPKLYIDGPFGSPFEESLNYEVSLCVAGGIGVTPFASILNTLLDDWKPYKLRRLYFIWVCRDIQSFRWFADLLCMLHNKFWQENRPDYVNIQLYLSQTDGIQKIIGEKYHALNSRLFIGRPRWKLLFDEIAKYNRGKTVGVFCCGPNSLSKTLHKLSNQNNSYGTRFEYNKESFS

Take `C=C[C@H](OC)[C@@H](OC(=O)Nc1ccc(SC)cc1)c1ccc(OCCO)cc1`: the z-score in assay [1] was -0.356 (inactive); in assay [3] it was 26 (active); in [4] it was 15.7 (active); in assay [5], 2.51 (inactive); in assay [6], 1.82 (inactive); in assay [7], 0.306. The z-score is 0.228 (inactive) in [8]; 0.103 (inactive) in assay [9]; 0.99 in assay [10]; -0.13 in assay [11]; 0.559 in assay [12]; 0.0758 in [13]. In addition, the z-score in assay [14] was -0.164; in [15], 0.609; in assay [16], -2.55; in assay [17], 0.734 (inactive); in assay [18] it was -0.0748; in [19], -0.887. For the same compound, in [20], the z-score was -0.139 (inactive). The compound further returned a composite z-score in assay [2] of -0.101.
As to `CC(c1ccccc1)C(O)C1C=CC2C(=O)N(Cc3ccccc3)C(=O)C2N1n1cnnc1` (stereo not given), the z-score in [1] is -2.13 (inactive); in assay [3], 1.78 (inactive); in [4], 0.975 (inactive); in assay [5], 0.0175 (inactive); in assay [6], 0.929 (inactive); in assay [7] it was -0.396. Further, the z-score is -0.217 (inactive) in assay [8]; -1.09 (inactive) in [9]; -1.02 in assay [10]; -0.313 in [11]; 0.0487 in assay [12]; -0.547 in [13]. The z-score in assay [14] was -0.0399; in assay [15] it was -0.751; in [16], 0.203; in assay [17] it was -0.884 (inactive); in assay [18] it was -0.107; in assay [19], -0.526. For the same compound, in assay [20], the z-score was -0.694 (inactive). This compound showed a composite z-score in assay [2] of -0.13.
As for `CCCCN1CC=CC23O[C@@H]4/C=C\CCCOC(=O)C4[C@H]2C(=O)N(C(C)CO)[C@@H]3C1=O` (stereo not given in full), the z-score in assay [1] was 0.65 (inactive); in assay [3], 1.43 (inactive); in assay [4], 1.06 (inactive); in assay [5], 1.96 (inactive); in assay [6], 0.405 (inactive); in assay [7], 0.199. Also, the z-score in assay [8] is 0.889 (inactive); in assay [9] it was 0.124 (inactive); in assay [10] it was 1.5; in assay [11], -0.455; in [12] it was -0.455; in [13], -0.564. The z-score in [14] was 0.35; in [15] it was 1.4; in [16], 0.698; in assay [17], 0.0147 (inactive); in assay [18] it was -0.546; in assay [19], -1.11. For the same compound, in assay [20], the z-score was -0.249 (inactive). In [2], the composite z-score was -0.206.
`CN1C(=O)C2C=CC(C(O)C(C)(C)C)N(Nc3ccccc3)C2C1=O` (stereo not given): the z-score in assay [1] is -1.06 (inactive); in assay [3] it was 0.931 (inactive); in assay [4], 1.05 (inactive); in assay [5], 0.156 (inactive); in [6], 1.12 (inactive); in assay [7], -1.04. Besides, the z-score in [8] was -1.09 (inactive); in assay [9] it was -3.48 (inactive); in assay [10] it was -1.54; in assay [11], -0.398; in assay [12] it was -1.31; in assay [13], 0.19. The z-score in assay [14] is 0.235; in assay [15], -1.08; in assay [16], -1.16; in assay [17] it was -0.398 (inactive); in assay [18], -0.476; in assay [19], -0.178. Also, in [20], the z-score was -0.463 (inactive). In addition, the composite z-score in [2] was -0.0838.
For `CN1C(=O)C2C(C1=O)C1C=C(c3ccc(CO)cc3)C2C(C2CC2)N1Cc1sc2ccccc2c1Cl` (stereo not given), the z-score in assay [1] was 0.743 (inactive); in assay [3] it was 20.7 (active); in assay [4], 5.75 (inactive); in [5], 0.713 (inactive); in assay [6], 1.82 (inactive); in assay [7] it was 0.0504. The z-score is -3.97 (inactive) in [8]; -0.852 (inactive) in assay [9]; -3.7 in [10]; -0.245 in assay [11]; 0.612 in assay [12]; 1.79 in [13]. Further, the z-score in [14] was -3.2; in [15], -4.33; in assay [16] it was 2.19; in assay [17] it was 0.46 (inactive); in assay [18], -0.957; in assay [19] it was -2.05. For the same compound, the z-score in assay [20] is -2.15 (inactive). The composite z-score in [2] is 0.146.

The record behind these values is PubChem BioAssay.
